# Results published in PubChem BioAssay (NCI).
# The panel holds about 83,000 compounds, 20% with a hit somewhere; the sample as a whole holds those more often.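 Each cell line was grown in a 96-well plate and treated with one concentration of compound for 48 hours. Values below 10 were considered active.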 A number with no mark means an inactive call. Activity calls are given as the source filed them.
# How the values were obtained:
# Experiment in all cases: NCI-60 one-dose screen, 48 h (100 = growth as untreated, 0 = no growth, -100 = all killed)
# Conditions in all cases: 10 µM unless noted
# SK-MEL-2 melanoma = tested on: SK-MEL-2 melanoma
# EKVX NSCLC = tested on: EKVX NSCLC
# SN12C renal = tested on: SN12C renal
# UO-31 renal = tested on: UO-31 renal
# TK-10 renal = tested on: TK-10 renal
# ACHN renal = tested on: ACHN renal
# CAKI-1 renal = tested on: CAKI-1 renal
# A498 renal = tested on: A498 renal
# CCRF-CEM leukemia = tested on: CCRF-CEM leukemia
# MOLT-4 leukemia = tested on: MOLT-4 leukemia
# SR leukemia = tested on: SR leukemia
# RPMI-8226 leukemia = tested on: RPMI-8226 leukemia
# OVCAR-8 ovarian = tested on: OVCAR-8 ovarian
# OVCAR-5 ovarian = tested on: OVCAR-5 ovarian
# OVCAR-4 ovarian = tested on: OVCAR-4 ovarian
# SK-OV-3 ovarian = tested on: SK-OV-3 ovarian
# OVCAR-3 ovarian = tested on: OVCAR-3 ovarian
# HS 578T breast = tested on: HS 578T breast
# NCI/ADR-RES ovarian = tested on: NCI/ADR-RES ovarian
# IGROV1 ovarian = tested on: IGROV1 ovarian
SMILES,growth (SK-MEL-2 melanoma),growth (EKVX NSCLC),growth (SN12C renal),growth (UO-31 renal),growth (TK-10 renal),growth (ACHN renal),growth (CAKI-1 renal),growth (A498 renal),growth (CCRF-CEM leukemia),growth (MOLT-4 leukemia),growth (SR leukemia),growth (RPMI-8226 leukemia),growth (OVCAR-8 ovarian),growth (OVCAR-5 ovarian),growth (OVCAR-4 ovarian),growth (SK-OV-3 ovarian),growth (OVCAR-3 ovarian),growth (HS 578T breast),growth (NCI/ADR-RES ovarian),growth (IGROV1 ovarian)
Cc1ccc(-c2nn(CC(=O)N3CCOCC3)c(N)c2C#N)cc1,103%,102%,102%,84.7%,105%,101%,87.3%,91.3%,101%,103%,99%,108%,99.8%,105%,91.8%,109%,113%,93.1%,108%,–
O=c1c2cccc3c(N4CCOCC4)ccc(c32)c2nc3ccccc3n12,108%,38.3%,87.6%,65.9%,71.8%,91.1%,69.6%,101%,93.1%,90.8%,83.7%,81.7%,93.8%,99.2%,69.9%,–,100%,40.2%,93.9%,58.3%
COc1cc2nc3cc([N+](=O)[O-])ccc3c(NCCCNCCO)c2cc1OC,-44.3% (active),7.46% (active),-33.3% (active),48.9%,-4.55% (active),2.87% (active),55.5%,-80.2% (active),0.0749% (active),2.59% (active),-12.4% (active),-1.84% (active),-28.9% (active),-15.2% (active),-47.2% (active),–,-44.6% (active),-16.1% (active),93.3%,-29.9% (active)
CCCCCC(C)(O)C(C(=O)O)c1ccccc1 (stereo not given),108%,104%,97.8%,94.5%,104%,96.1%,100%,90.3%,105%,112%,102%,101%,101%,96.1%,102%,101%,119%,107%,112%,–
CC/C(=C(/c1ccc(Cl)cc1)c1ccc(OCCCN(C)C)cc1)c1ccc(OC)cc1,105%,91%,83.3%,62.5%,66.7%,83.6%,82.3%,76.3%,37%,28.1%,-40.6% (active),-41.3% (active),74.3%,73.5%,–,102%,68.8%,84.8%,82.9%,63.4%
COc1ccc(-c2ccc(-c3ccc(C(=N)N)nc3)s2)cc1,88.3%,38.8%,-78.9% (active),-96.8% (active),-65.8% (active),-100% (active),-92.3% (active),94.3%,-43.4% (active),-53.7% (active),0.29% (active),-41.1% (active),-17.4% (active),-73.1% (active),–,89.2%,-87.1% (active),-47.5% (active),25.5%,-84.3% (active)
CCOc1ccccc1NC(=O)CCC(=O)OC,121%,94.3%,108%,81.8%,98.7%,106%,92.4%,100%,108%,94.8%,97.8%,104%,119%,110%,–,103%,108%,106%,113%,100%
CCN(CC)CCN1C(=O)c2c(c(C)c3c(oc4cc(OC)ccc43)c2C)C1=O,101%,93.5%,32.2%,-43.7% (active),100%,51%,78.2%,108%,-10.9% (active),61.1%,29.3%,88.1%,90.6%,94.2%,–,115%,112%,118%,86.2%,42.2%
COC1=C(OC)C(=O)C(CCCCCCCCCCO)=C(C)C1=O,49.8%,89.8%,57.6%,70.2%,112%,60.5%,61%,103%,29.1%,28.1%,24%,–,49.4%,103%,-13.7% (active),82.7%,69%,92.6%,29.2%,57.7%
O=C(c1ccc(F)cc1)C1CCN(CCn2c(=O)[nH]c3ccccc3c2=O)CC1,106%,89.3%,105%,64.6%,105%,94.8%,84.2%,118%,101%,95.5%,99.9%,104%,103%,99.9%,–,102%,96.9%,108%,102%,111%
Cn1nc(-c2ccc(Cl)cc2)nc2c(=O)n(C)c(=O)nc1-2,-44.6% (active),-31.2% (active),-72.5% (active),12.3%,70.3%,-88.7% (active),6.17% (active),-94.8% (active),-27.6% (active),-47.3% (active),-40.5% (active),-22.7% (active),-58.8% (active),-89.1% (active),–,32.6%,-40.2% (active),-4.75% (active),-21.5% (active),7.78% (active)
O=C(Nc1cccc(Cl)c1)Oc1c(Cl)c(Cl)c(Cl)c(Cl)c1Cl,100%,78.9%,97.1%,72.1%,125%,95.6%,88.2%,78.8%,94.4%,96%,96.3%,95.4%,98.9%,95.2%,–,85%,101%,82.8%,103%,87.8%
CC(=O)[C@H]1CC[C@]2(C)[C@@H]1CC[C@@H]1[C@@]3(C)C/C(=C/c4cccnc4)C(=O)C(C)(C)[C@@H]3CC[C@]12C,85.3%,85.1%,75.6%,78.2%,162%,87.3%,72.5%,100%,31.7%,20.3%,40.9%,–,27.1%,132%,43.6%,87.2%,47.4%,94.2%,67.2%,93.4%
O=c1c(/C=C/c2c(O)ccc3ccccc23)nnc2sc(-c3cccc([N+](=O)[O-])c3)nn12,79.2%,54.4%,45.9%,20.1%,83.1%,31.7%,24.9%,50.5%,18.6%,25.9%,28.3%,–,22.4%,82.1%,25.5%,46%,15.2%,68.3%,29.4%,43.1%
COCCn1cc(-c2nc(-c3cc4cccnc4n3C)cs2)c2cc(OC)ccc21,56.3%,24.8%,73%,51%,19.5%,64.2%,74.5%,46.6%,28.8%,48.5%,31%,–,48.9%,37.5%,8.84% (active),50%,6.53% (active),56.8%,45.9%,28.4%
